Screens from PubChem BioAssay.
U2OS ROS induce: raises reactive oxygen species in U2OS cancer cells; hit rate 2% among 46,000; AID 624156; U2OS ROS induction, H2DCF-DA fluorescence; ROS induction (% of piperlongumine), % at 10 µM; in the data active = ROS induction above about 79%, passing the limit was not always enough
NOMO-1 viab: STK33 inhibitor candidate reducing NOMO-1 cell viability. inhibition, % (no concentration beside the values). NOMO-1 AML viability, CellTiter-Glo luminescence, 72 h. hit rate 7.5% among 37,000; in the data active = inhibition above about 80%
PD-1 reversal: reversal of PD-1 mediated T-cell inhibition; 29,000 tested, under 10 active; primary human CD4 T cells, PD-L1 beads, CellTiter-Glo 96 h; activation, % (no concentration beside the values); call rule not given here
Of the large screens only hits and unclear results are named; the others gave an inactive call. This is one part of a sample in which hits are shown more often than they occur.

C=C[C@@]12COC(=O)C(=C)C1[C@@H](O)[C@H](C(=C)C(=O)OC)[C@@H](OC(=O)C(=C)CO)C2 (some centres undefined)	U2OS ROS induce inconclusive, NOMO-1 viab 115.7
CCN1CCCC1CNC(=O)c1[nH]c2cc(OC)ccc2c1Sc1ccc(Cl)cc1 (centres undefined)	none (no result: NOMO-1 viab, PD-1 reversal)
CC1=CC(C)(C)Nc2ccc(OC(=O)CN3C(=O)c4cccc([N+](=O)[O-])c4C3=O)cc21	NOMO-1 viab 115
Nc1cc(=O)nc(SCC(=O)Nc2ccc(Cl)cn2)n1-c1ccccc1	none (no result: NOMO-1 viab, PD-1 reversal)
COc1ccc(CN(C)C[C@H]2Oc3ccc(NC(=O)Nc4ccc(C(F)(F)F)cc4)cc3CC(=O)N([C@@H](C)CO)C[C@H]2C)cc1	NOMO-1 viab 124.0 (no result: PD-1 reversal)
C[C@H](CO)N1C[C@H](C)[C@H](CN(C)Cc2ccc(Oc3ccccc3)cc2)Oc2ccc(NC(=O)Nc3ccccc3)cc2CC1=O	none
C[C@H](CO)N1C[C@H](C)[C@H](CN(C)Cc2ccc(C(=O)Nc3ccccc3N)cc2)Oc2ccc(NC(=O)C3CC3)cc2C1=O	NOMO-1 viab inconclusive
C[C@H]1CN([C@@H](C)CO)C(=O)Cc2cc(NS(=O)(=O)c3cn(C)cn3)ccc2O[C@H]1CN(C)Cc1ccc(Oc2ccccc2)cc1	U2OS ROS induce 89
CCOC(=O)c1c(CS(=O)c2ccc(Cl)cc2)oc2c(F)c(F)c(F)c(F)c12 (centres undefined)	none (no result: NOMO-1 viab, PD-1 reversal)
Cc1coc2c1C(=O)C(=O)c1c-2ccc2c1CCCC2(C)C	NOMO-1 viab 109.1 (no result: PD-1 reversal)
C[C@@H]1CN([C@H](C)CO)C(=O)c2cccc(NC(=O)Nc3ccc4c(c3)OCO4)c2O[C@@H]1CN(C)Cc1ccc(Cl)c(Cl)c1	none
CC1CCc2cc(F)ccc2N1C(=O)Nc1ccc(F)cc1 (centres undefined)	none (no result: NOMO-1 viab, PD-1 reversal)
Cc1cc(C)c2c(=O)[nH]c(SCC(=O)c3cccs3)nc2n1	none
C=C1C(=O)O[C@@H]2C[C@@]3(C)CC(=O)C=C(C)C3C[C@H]12 (some centres undefined)	U2OS ROS induce 111, NOMO-1 viab 120
O=C(Nc1ccc(N2CCN(c3ccc(C(F)(F)F)cn3)CC2)nc1)c1ccco1	none (no result: NOMO-1 viab, PD-1 reversal)
CCCCn1nc(NS(=O)(=O)c2ccc(C)cc2)c2cc3cccc(C)c3nc21	none (no result: NOMO-1 viab, PD-1 reversal)
O=C(CSc1nc2ccccc2c(=O)n1NC(=O)c1ccccc1)NCc1ccccc1	none (no result: NOMO-1 viab, PD-1 reversal)
O=C1O[C@H](c2ccccc2)[C@H](c2ccccc2)N2[C@H]1[C@@H](C(=O)N1CCN(c3ncccn3)CC1)[C@]1(C(=O)Nc3ccc(C#CC4(O)CCCCCC4)cc31)[C@H]2c1ccccc1OCCO	U2OS ROS induce 147 (no result: NOMO-1 viab, PD-1 reversal)
C[C@@H]1CN([C@H](C)CO)C(=O)Cc2cc(NS(=O)(=O)c3cn(C)cn3)ccc2O[C@H]1CN(C)Cc1ccc(Oc2ccccc2)cc1	none
Cn1c(SCC(=O)Nc2ccc(Cl)cc2)nc2sc3c(c2c1=O)CCCC3	none
c1ccc(-c2ccccc2NC2=NCCS2)cc1	none (no result: NOMO-1 viab, PD-1 reversal)
O=C(NCCN1CCCCCC1)c1cnn2c(C(F)(F)F)cc(-c3ccccc3)nc12	none (no result: NOMO-1 viab, PD-1 reversal)
CCC1(C)NC(=S)N(c2ccccc2)N1 (centres undefined)	none (no result: NOMO-1 viab, PD-1 reversal)
COc1cc(/C=N/NC(=O)CCCCCC(=O)O)c([N+](=O)[O-])cc1OC	none (no result: NOMO-1 viab, PD-1 reversal)
C[C@@H]1CN([C@@H](C)CO)C(=O)c2cccc(NC(=O)c3ccc(-c4nccs4)cc3)c2O[C@H]1CN(C)Cc1ccccc1	NOMO-1 viab 88
O=C1c2ccccc2C2=Nc3ccccc3SC(c3ccc(F)cc3)C12 (centres undefined)	none (no result: NOMO-1 viab, PD-1 reversal)
O=C(NCCC(c1ccccc1)c1ccccc1)c1cc2ccccc2c(=O)o1	U2OS ROS induce 153.8
C[C@H](CO)N1C[C@H](C)[C@@H](CN(C)CC2CCCCC2)Oc2c(NC(=O)c3nc4ccccc4s3)cccc2C1=O	NOMO-1 viab 108
C[C@H](CO)N1C[C@H](C)[C@H](CN(C)Cc2ccccc2)Oc2ncc(-c3cc4ccccc4o3)cc2C1=O	none (no result: NOMO-1 viab, PD-1 reversal)
O=c1oc(-c2ccccn2)nc2ccccc12	none
COCCOC(=O)N1C(=O)[C@@]2(c3cc(C#CCC(C(=O)OC)C(=O)OC)ccc31)[C@H](C(=O)NC[C@H](O)c1ccccc1)[C@H]1C(=O)O[C@H](c3ccccc3)[C@H](c3ccccc3)N1[C@@H]2c1ccc(O)cc1	none (no result: NOMO-1 viab, PD-1 reversal)
CCOc1ccccc1NC(=O)c1ccccc1N(C)S(=O)(=O)c1ccc(C)cc1	none (no result: U2OS ROS induce, PD-1 reversal)
COc1ccc(NC(=O)Nc2ccc3c(c2)CC(=O)N([C@@H](C)CO)C[C@H](C)[C@H](CN(C)Cc2ccc(C(F)(F)F)cc2)O3)cc1	none (no result: PD-1 reversal)
COc1ccc(S(=O)(=O)Nc2ccc3c(c2)CC(=O)N([C@H](C)CO)C[C@@H](C)[C@H](CN(C)Cc2ccc(Oc4ccccc4)cc2)O3)cc1	NOMO-1 viab 124
CSc1nc2cc(Oc3ccc4ccccc4c3)c(Cl)cc2[nH]1	none (no result: NOMO-1 viab, PD-1 reversal)
COc1ccc(NC(=O)Nc2ccc3c(c2)CC(=O)N([C@H](C)CO)C[C@@H](C)[C@@H](CN(C)CC2CCCCC2)O3)cc1	none
COc1cc(-c2cc(=O)c3c(O)c(OC)c(OC)c(OC)c3o2)cc(OC)c1OC	U2OS ROS induce 99
C[C@@H]1CN([C@@H](C)CO)C(=O)c2cc(NC(=O)Cc3cn(C)c4ccccc34)ccc2O[C@@H]1CN(C)C(=O)Nc1cccc2ccccc12	NOMO-1 viab 125.1
C[C@@H]1CN([C@@H](C)CO)C(=O)c2cccc(NC(=O)Nc3ccc4c(c3)OCO4)c2O[C@@H]1CN(C)CC1CCCCC1	none
C[C@@H]1CN([C@H](C)CO)C(=O)c2cccc(NC(=O)Nc3ccc(F)cc3)c2O[C@@H]1CN(C)S(=O)(=O)c1cccs1	none
C[C@H]1CN([C@@H](C)CO)C(=O)c2cccc(NC(=O)CCCCCC(=O)Nc3ccccc3N)c2O[C@@H]1CN(C)S(=O)(=O)c1ccc(Cl)cc1	NOMO-1 viab 102.9
Cc1ccc(S(=O)(=O)N(C)C[C@H]2Oc3c(NC(=O)CCCCCC(=O)Nc4ccccc4N)cccc3C(=O)N([C@H](C)CO)C[C@@H]2C)cc1	NOMO-1 viab inconclusive
CC(C)(C)OC(=O)N1C(N)=C(C#N)C2(CCOCC2)c2[nH]c(C(F)(F)F)nc21	none
CC(=O)O[C@]1(C(C)=O)CCC2C3C[C@H](C)C4=CC(=O)CC[C@]4(C)C3CC[C@@]21C (some centres undefined)	none (no result: PD-1 reversal)
CCOC(=O)c1c(NC(C)=O)sc2c1CCCCC2	none
Cc1ccc(S(=O)(=O)N(C)C[C@H]2Oc3ccc(NC(=O)NC4CCCCC4)cc3CC(=O)N([C@H](C)CO)C[C@H]2C)cc1	none (no result: PD-1 reversal)
Cc1cc(NC(=O)COc2ccccc2)no1	none (no result: NOMO-1 viab, PD-1 reversal)
O=C(CCN1C(=O)COc2ccccc21)NCc1ccccc1	none (no result: NOMO-1 viab, PD-1 reversal)
CC(C)C[C@@H](/C=C/S(C)(=O)=O)NC(=O)[C@H](CC(C)C)NC(=O)[C@H](CC(C)C)NC(=O)OCc1ccccc1	NOMO-1 viab 97.6
COc1ccc(NC(=O)Nc2ccc3c(c2)CC(=O)N([C@H](C)CO)C[C@H](C)[C@H](CN(C)Cc2ccc(C(F)(F)F)cc2)O3)cc1	none
C[C@H](CO)N1C[C@H](C)[C@H](CN(C)Cc2ccc(Cl)c(Cl)c2)Oc2ccc(NC(=O)CCC(F)(F)F)cc2CC1=O	U2OS ROS induce 150.7
C[C@@H]1CN([C@H](C)CO)C(=O)c2cccc(NC(=O)Nc3cccc4ccccc34)c2O[C@@H]1CN(C)Cc1ccc(-c2ccccc2)cc1	NOMO-1 viab 106.9
C[C@H](CO)N1C[C@H](C)[C@H](CN(C)CC2CCCCC2)Oc2c(NC(=O)c3nc4ccccc4s3)cccc2C1=O	NOMO-1 viab inconclusive
CC(C(=O)OCC(=O)n1c2c(c3ccccc31)CCCC2)N1C(=O)c2ccccc2C1=O (centres undefined)	none (no result: NOMO-1 viab, PD-1 reversal)
